Measurements: ChEMBL document CHEMBL3433997, “St. Jude Leishmania screening dataset” (2016)
Values joined by “and” are separate entries in the source; they are usually repeats but may differ in a detail not shown here. Equal values may be shown once.

molecular target: Solute carrier family 2, facilitated glucose transporter member 1 (Homo sapiens) (UniProt P11166); experiment: ST_JUDE_LEISH: Cytotoxicity at 2uM final concentration against transgenic Leishmania Mexicana promastigotes LmGLUT1 that are glucose transport deficient and complemented with the human glucose transporter GLUT1. Activity is measured by DNA content using SYBR green in vitro; assay type: functional
Sequence (P11166 whole entry): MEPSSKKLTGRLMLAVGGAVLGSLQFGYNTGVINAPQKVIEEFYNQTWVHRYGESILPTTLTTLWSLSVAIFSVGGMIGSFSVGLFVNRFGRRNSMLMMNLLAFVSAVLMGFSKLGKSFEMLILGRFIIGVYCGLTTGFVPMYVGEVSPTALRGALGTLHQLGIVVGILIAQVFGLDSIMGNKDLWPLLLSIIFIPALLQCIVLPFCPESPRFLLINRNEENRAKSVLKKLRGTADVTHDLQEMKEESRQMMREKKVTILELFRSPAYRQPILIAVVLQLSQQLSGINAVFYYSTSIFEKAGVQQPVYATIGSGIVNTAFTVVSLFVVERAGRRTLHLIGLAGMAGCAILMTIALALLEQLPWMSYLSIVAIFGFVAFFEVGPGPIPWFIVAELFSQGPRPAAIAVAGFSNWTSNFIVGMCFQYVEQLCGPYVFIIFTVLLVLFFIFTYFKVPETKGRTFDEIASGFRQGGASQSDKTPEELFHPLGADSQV

| Compound | inhibition |
| --- | --- |
| CN1CCN(CCCNCc2ccc(Nc3nccc(Nc4ccc(Oc5ccccc5)cc4)n3)cc2)CC1 | 0.09% |
| CN(C)CCNC(=O)[C@H](Cc1ccccc1)NC(=O)c1ccc(O)c(-c2ccc(Cl)c(Cl)c2)c1 | -0.64% |
| O=C(Nc1cccnc1)c1cc(-c2cccnc2)nc2ccc(Br)cc12 | 7.01% |
| Cc1cccc(NC(=O)NCc2ccccc2)n1 | 1.62% |
| COc1ccc(Nc2nccc(-c3c(-c4cccc(NC(=O)c5c(F)cccc5F)c4)nn4ccccc34)n2)cc1Cl | 0.2% |
| FC(F)(F)c1ccc2[nH]c(-c3ccc(-c4cccc(CNCc5ccccc5)c4)s3)nc2c1 | 2.04% |
| O=C(/C=C/c1ccc(Cl)c(Cl)c1)NCCCCCN1CCC(NC(=O)Nc2cccc(Cl)c2)CC1 | 3.22% |
| CC1CCCC(NCc2c(O)ccc3ccccc23)C1 (stereo not given) | 3.58% |
| c1ccc(CCNCc2ccc(-c3ccc(CNCc4ccc5c(c4)OCO5)cc3)nc2)cc1 | 2.48% |
| N#Cc1ccc2c(c1)CN(CCCCNC(=O)c1ccc(-c3ccccc3)cc1)CC2 | 3.14% |
| Cc1nc(C)c(-c2ccc(C(=O)c3ccc(Cl)cc3)cc2)c(O)c1Cl | 8.16% |
| CN1CCN(CCCN(Cc2ccc(-c3cccc(CNCc4ccc5c(c4)OCO5)c3)cc2)C(=O)NC2CCCCC2)CC1 | 4.38% |
| O=C(/C=C/c1cccc(C(F)(F)F)c1)NCCCCCN1CCN(C(=O)Nc2ccc(Cl)c(Cl)c2)CC1 | 2.21% |
| Cc1ccccc1C1CCN(C2CCC(NC(=O)c3ccc4c(c3)-c3nocc3C(C)O4)CC2)CC1 (stereo not given) | 5.85% |
| CN(C)C(=S)N/N=C1/C(=O)Nc2ccccc21 | 3.54% |
| CCOc1ccc(-n2nc3c(Cl)nnc(-c4ccccc4)c3c2-c2ccccc2)cc1 | 4.48% |
| O=C(NC(CCCN1CCC(c2ccccc2)CC1)c1ccc(Cl)c(Cl)c1)c1cc(C(F)(F)F)cc(C(F)(F)F)c1 (stereo not given) | 2.06% |
| Cc1ccc(C)c(Sc2ccc(NC(=O)CN3CCN(C(=O)c4ccco4)CC3)cc2)c1 | 0.6% |
| C=C[C@]1(C)C[C@@H](OC(=O)CNC[C@@H](O)CN2C[C@H](c3ccnc4ccc(OC)nc34)OC2=O)[C@@]2(C)[C@@H]3C(=O)CC[C@@]3(CC[C@@H]2C)[C@@H](C)[C@@H]1O | 2.09% |
| O=c1c(Br)c(C(F)(F)F)[nH]c2ccc(Oc3ccccc3)cc12 | 2.41% |

| Compound | inhibition |
| --- | --- |
| COc1cccc(COCC(O)CN(CCc2ccccn2)C(=O)c2ccccc2F)c1 (stereo not given) | 2.13% |
| CN1CCN(Cc2cccc(-c3cc4nccc(Nc5ccc(Oc6ccccc6)cc5)c4cc3Cl)c2)CC1 | -1.94% |
| Cc1cccc2nc(-c3ccc(-c4ccc(CN5CCN(C6CCN(C)CC6)CC5)cc4)s3)[nH]c12 | 0.65% |
| COc1cc(Nc2ccnc3ccc(C(C)(C)C)cc23)cc(OC)c1OC | 0.32% |
| Cc1ccc(F)c(C(=O)Nc2cccc(-c3nn4ccccc4c3-c3ccnc(Nc4cccc(F)c4)n3)c2)c1F | 9.44% |
| CN1CCN(c2ccc(-c3cc(-c4cc(F)c(F)c(F)c4)cnc3N)cc2)CC1 | 4.36% |
| CC[C@H]1CN2CCc3c([nH]c4ccccc34)[C@@H]2C[C@@H]1CC1c2cc(OC)c(OC)cc2CCN1C (stereo not given in full) | 9.81% |
| Oc1ccc(CCNCCCCCCNCCc2ccc(Cl)c3ccccc23)cc1O | -0.26% |
| O=C(Nc1cccc([N+](=O)[O-])c1)Nc1ccc(Cl)c(C(F)(F)F)c1 | -1.69% |
| Oc1ccc(CCNCCCCCCNCCCc2ccc(Cl)cc2)cc1O | 2.83% |
| COc1c(C2CCN(CCCCNC(=O)c3ccc(-c4ccc(Cl)cc4)cc3)CC2)ccc2c1C(C)(C)CCC2(C)C | -1.1% |
| Cc1cc(Nc2nc(NCc3cccnc3)nc3ccccc23)n[nH]1 | 8.58% |
| CCCc1cn2c3c(cc(C(=O)N[C@@H](Cc4ccccc4)[C@H](O)CNC4CCOCC4)cc13)N(CC)S(=O)(=O)CC2 | 1.86% |
| Cc1cc2c(cc1C(F)(F)F)N(C(=O)Nc1ccc(OCCN(C)C)c(C(F)(F)F)c1)CC2 | 2.99% |
| Cc1[nH]c2ccccc2c1C(=O)CSc1nn(-c2ccccc2)c(=S)s1 | 5.67% |
| O=C(Nc1ccc(Cn2ncc(N3CCCNCC3)c(Cl)c2=O)cc1)Nc1ccc(-c2ccccc2)cc1 | -0.52% and 1.84% |
| CN1CCc2ccc(NC(=O)Nc3ccc(-c4ccccc4)cc3)cc2C1 | 1.53% |
| O=c1cc(NCCCNCc2cccc(I)c2)[nH]c2ccccc12 | 0.98% |
| CC(C)Cc1nc(N)nc(N)c1-c1ccc(Cl)cc1 | 6.51% |
| CCN(CC)CCN(Cc1ccc(-c2ccc(C(F)(F)F)cc2)cc1)C(=O)Cn1c(CCc2cc(F)cc(F)c2F)nc(=O)c2ccccc21 | 2.05% |

molecular target: Hexose transporter 1 (Plasmodium falciparum) (UniProt O97467); experiment: ST_JUDE_LEISH: Cytotoxicity at 2uM final concentration against transgenic Leishmania Mexicana promastigotes LmPfHT that are glucose transport deficient and complemented with the Plasmodium falciparum hexose transporter. Activity is measured by DNA content using SYBR green in vitro; assay type: functional

| Compound | inhibition |
| --- | --- |
| CN1CCN(CCCNCc2ccc(Nc3nccc(Nc4ccc(Oc5ccccc5)cc4)n3)cc2)CC1 | 1.17% |
| CN(C)CCNC(=O)[C@H](Cc1ccccc1)NC(=O)c1ccc(O)c(-c2ccc(Cl)c(Cl)c2)c1 | 1.18% |
| O=C(Nc1cccnc1)c1cc(-c2cccnc2)nc2ccc(Br)cc12 | 1.51% |
| Cc1cccc(NC(=O)NCc2ccccc2)n1 | 1.46% |
| COc1ccc(Nc2nccc(-c3c(-c4cccc(NC(=O)c5c(F)cccc5F)c4)nn4ccccc34)n2)cc1Cl | 1.51% |
| FC(F)(F)c1ccc2[nH]c(-c3ccc(-c4cccc(CNCc5ccccc5)c4)s3)nc2c1 | 0.97% |
| O=C(/C=C/c1ccc(Cl)c(Cl)c1)NCCCCCN1CCC(NC(=O)Nc2cccc(Cl)c2)CC1 | 4.71% |
| CC1CCCC(NCc2c(O)ccc3ccccc23)C1 (stereo not given) | 3.22% |
| c1ccc(CCNCc2ccc(-c3ccc(CNCc4ccc5c(c4)OCO5)cc3)nc2)cc1 | -1.05% |
| N#Cc1ccc2c(c1)CN(CCCCNC(=O)c1ccc(-c3ccccc3)cc1)CC2 | 3.16% |
| Cc1nc(C)c(-c2ccc(C(=O)c3ccc(Cl)cc3)cc2)c(O)c1Cl | 10.4% |
| CN1CCN(CCCN(Cc2ccc(-c3cccc(CNCc4ccc5c(c4)OCO5)c3)cc2)C(=O)NC2CCCCC2)CC1 | 1.35% |
| O=C(/C=C/c1cccc(C(F)(F)F)c1)NCCCCCN1CCN(C(=O)Nc2ccc(Cl)c(Cl)c2)CC1 | 2.33% |
| Cc1ccccc1C1CCN(C2CCC(NC(=O)c3ccc4c(c3)-c3nocc3C(C)O4)CC2)CC1 (stereo not given) | 4.08% |
| CN(C)C(=S)N/N=C1/C(=O)Nc2ccccc21 | 1.92% |
| CCOc1ccc(-n2nc3c(Cl)nnc(-c4ccccc4)c3c2-c2ccccc2)cc1 | 6.02% |
| O=C(NC(CCCN1CCC(c2ccccc2)CC1)c1ccc(Cl)c(Cl)c1)c1cc(C(F)(F)F)cc(C(F)(F)F)c1 (stereo not given) | 1.99% |
| Cc1ccc(C)c(Sc2ccc(NC(=O)CN3CCN(C(=O)c4ccco4)CC3)cc2)c1 | 0.52% |
| C=C[C@]1(C)C[C@@H](OC(=O)CNC[C@@H](O)CN2C[C@H](c3ccnc4ccc(OC)nc34)OC2=O)[C@@]2(C)[C@@H]3C(=O)CC[C@@]3(CC[C@@H]2C)[C@@H](C)[C@@H]1O | 1.68% |
| O=c1c(Br)c(C(F)(F)F)[nH]c2ccc(Oc3ccccc3)cc12 | 2.75% |

| Compound | inhibition |
| --- | --- |
| COc1cccc(COCC(O)CN(CCc2ccccn2)C(=O)c2ccccc2F)c1 (stereo not given) | 2.79% |
| CN1CCN(Cc2cccc(-c3cc4nccc(Nc5ccc(Oc6ccccc6)cc5)c4cc3Cl)c2)CC1 | 0.9% |
| Cc1cccc2nc(-c3ccc(-c4ccc(CN5CCN(C6CCN(C)CC6)CC5)cc4)s3)[nH]c12 | 1.2% |
| COc1cc(Nc2ccnc3ccc(C(C)(C)C)cc23)cc(OC)c1OC | 0.17% |
| Cc1ccc(F)c(C(=O)Nc2cccc(-c3nn4ccccc4c3-c3ccnc(Nc4cccc(F)c4)n3)c2)c1F | 8.92% |
| CN1CCN(c2ccc(-c3cc(-c4cc(F)c(F)c(F)c4)cnc3N)cc2)CC1 | 1.8% |
| CC[C@H]1CN2CCc3c([nH]c4ccccc34)[C@@H]2C[C@@H]1CC1c2cc(OC)c(OC)cc2CCN1C (stereo not given in full) | 10% |
| Oc1ccc(CCNCCCCCCNCCc2ccc(Cl)c3ccccc23)cc1O | -2.07% |
| O=C(Nc1cccc([N+](=O)[O-])c1)Nc1ccc(Cl)c(C(F)(F)F)c1 | 1.56% |
| Oc1ccc(CCNCCCCCCNCCCc2ccc(Cl)cc2)cc1O | 4.13% |
| COc1c(C2CCN(CCCCNC(=O)c3ccc(-c4ccc(Cl)cc4)cc3)CC2)ccc2c1C(C)(C)CCC2(C)C | -1.15% |
| Cc1cc(Nc2nc(NCc3cccnc3)nc3ccccc23)n[nH]1 | 10.4% |
| CCCc1cn2c3c(cc(C(=O)N[C@@H](Cc4ccccc4)[C@H](O)CNC4CCOCC4)cc13)N(CC)S(=O)(=O)CC2 | 2.35% |
| Cc1cc2c(cc1C(F)(F)F)N(C(=O)Nc1ccc(OCCN(C)C)c(C(F)(F)F)c1)CC2 | 2.92% |
| Cc1[nH]c2ccccc2c1C(=O)CSc1nn(-c2ccccc2)c(=S)s1 | 7.39% |
| O=C(Nc1ccc(Cn2ncc(N3CCCNCC3)c(Cl)c2=O)cc1)Nc1ccc(-c2ccccc2)cc1 | 0.35% and 2.4% |
| CN1CCc2ccc(NC(=O)Nc3ccc(-c4ccccc4)cc3)cc2C1 | 0.83% |
| O=c1cc(NCCCNCc2cccc(I)c2)[nH]c2ccccc12 | 0.27% |
| CC(C)Cc1nc(N)nc(N)c1-c1ccc(Cl)cc1 | 5.64% |
| CCN(CC)CCN(Cc1ccc(-c2ccc(C(F)(F)F)cc2)cc1)C(=O)Cn1c(CCc2cc(F)cc(F)c2F)nc(=O)c2ccccc21 | 0.76% |
